Here are results for one sequence from paper PMC7862700, “An all-to-all approach to the identification of sequence-specific readers for epigenetic DNA modifications on cytosine”.

Holding throughout (assay): DAPPL (digital affinity profiling via proximity ligation, sequencing); 10 mM Tris-HCl pH 7.5, 50 mM NaCl, 1 mM DTT, 4% glycerol, room temperature, 30 min; GST-TFs on glutathione beads, 16-mer random dsDNA library, 0.1% formaldehyde crosslink after washing; high values mean tight binding
Assay [1] addresses T1, FLI1 (Homo sapiens, UniProt Q01543 1-452).
T1 sequence: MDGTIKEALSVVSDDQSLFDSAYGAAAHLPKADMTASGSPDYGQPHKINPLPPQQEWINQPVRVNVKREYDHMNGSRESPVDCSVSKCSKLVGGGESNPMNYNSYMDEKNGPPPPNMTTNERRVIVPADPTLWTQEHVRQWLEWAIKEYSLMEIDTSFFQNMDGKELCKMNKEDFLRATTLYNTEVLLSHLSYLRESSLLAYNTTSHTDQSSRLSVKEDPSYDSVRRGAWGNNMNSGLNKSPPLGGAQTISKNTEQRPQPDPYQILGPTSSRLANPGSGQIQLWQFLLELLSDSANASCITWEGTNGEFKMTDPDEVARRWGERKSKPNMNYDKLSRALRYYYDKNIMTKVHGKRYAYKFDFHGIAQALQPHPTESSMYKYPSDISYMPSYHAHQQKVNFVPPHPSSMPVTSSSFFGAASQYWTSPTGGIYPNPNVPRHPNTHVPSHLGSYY
To be noted: protein: recombinant; tags: N-terminal GST; dsDNA, one strand shown. The method, boiled down: (§1)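 Beads coated with glutathione captured GST-fused human transcription factors that had been expressed in yeast, and the factors were then given DNA barcodes and pooled with a tag-only sample. The pools were incubated with 200 nmole of a random double-stranded 16-mer DNA library in Tris/NaCl/DTT/glycerol buffer for 30 min at room temperature, washed, crosslinked with 0.1% formaldehyde and proximity-ligated with BsaI/T4 ligase at 37 °C for 1 h. PCR amplification and Illumina NextSeq500 sequencing came last. Binding signal is each hexamer's read frequency for a factor divided by its frequency for the tag-only sample.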

Assay [2] has as its target T2, GABPA (Homo sapiens, UniProt Q06546 1-454).
T2 sequence: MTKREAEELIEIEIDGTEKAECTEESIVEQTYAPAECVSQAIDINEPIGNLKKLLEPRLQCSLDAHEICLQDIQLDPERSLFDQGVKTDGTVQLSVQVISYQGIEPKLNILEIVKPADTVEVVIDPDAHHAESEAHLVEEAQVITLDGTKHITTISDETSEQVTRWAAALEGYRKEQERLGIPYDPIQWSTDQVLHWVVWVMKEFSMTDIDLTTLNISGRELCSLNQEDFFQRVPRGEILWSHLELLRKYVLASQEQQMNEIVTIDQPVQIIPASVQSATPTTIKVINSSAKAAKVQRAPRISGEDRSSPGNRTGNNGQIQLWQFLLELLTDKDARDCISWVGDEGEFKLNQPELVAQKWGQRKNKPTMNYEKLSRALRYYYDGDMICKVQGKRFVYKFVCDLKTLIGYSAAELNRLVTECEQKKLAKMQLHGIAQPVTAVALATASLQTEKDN
To be noted: protein: recombinant; tags: N-terminal GST; dsDNA, one strand shown. The method, boiled down:
as §1

Assay [3] concerns the target T3, ERG (Homo sapiens, UniProt P11308 1-479).
T3 sequence: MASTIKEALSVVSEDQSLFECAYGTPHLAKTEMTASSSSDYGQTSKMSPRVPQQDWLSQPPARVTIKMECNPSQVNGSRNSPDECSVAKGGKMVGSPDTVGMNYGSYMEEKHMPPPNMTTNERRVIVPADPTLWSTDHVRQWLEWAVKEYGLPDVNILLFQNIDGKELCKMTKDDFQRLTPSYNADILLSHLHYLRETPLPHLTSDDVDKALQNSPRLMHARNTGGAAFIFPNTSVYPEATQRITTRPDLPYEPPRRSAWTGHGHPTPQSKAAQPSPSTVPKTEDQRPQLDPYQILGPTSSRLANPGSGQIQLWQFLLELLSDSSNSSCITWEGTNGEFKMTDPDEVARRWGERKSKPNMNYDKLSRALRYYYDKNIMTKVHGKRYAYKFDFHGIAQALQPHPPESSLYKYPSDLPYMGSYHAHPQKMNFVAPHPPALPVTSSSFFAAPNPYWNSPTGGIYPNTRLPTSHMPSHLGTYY
To be noted: protein: recombinant; tags: N-terminal GST; dsDNA, one strand shown. An outline of the steps: as §1

Assay [4] deals with ELF1 (Homo sapiens, UniProt P32519 1-619). To be noted: protein: recombinant; tags: N-terminal GST; dsDNA, one strand shown. An outline of the steps:
as §1

In assay [5] the target is T4, EHF (Homo sapiens, UniProt Q9NZC4 1-300).
T4 sequence: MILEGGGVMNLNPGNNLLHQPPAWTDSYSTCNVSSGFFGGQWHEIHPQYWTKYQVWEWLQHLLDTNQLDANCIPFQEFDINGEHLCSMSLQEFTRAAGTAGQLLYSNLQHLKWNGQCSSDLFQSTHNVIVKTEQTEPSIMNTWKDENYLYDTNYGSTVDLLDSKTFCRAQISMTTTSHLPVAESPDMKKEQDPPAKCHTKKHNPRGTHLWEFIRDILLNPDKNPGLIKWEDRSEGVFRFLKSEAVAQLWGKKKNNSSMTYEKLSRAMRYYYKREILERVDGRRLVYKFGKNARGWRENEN
To be noted: protein: recombinant; tags: N-terminal GST; dsDNA, one strand shown. The method, boiled down:
as §1

For assay [6], the target named is SPI1 (Homo sapiens, UniProt P17947 1-270). To be noted: protein: recombinant; tags: N-terminal GST; dsDNA, one strand shown. The method, boiled down:
as §1

Assay [7] concerns the target SPIB (Homo sapiens, UniProt Q01892 1-262). To be noted: protein: recombinant; tags: N-terminal GST; dsDNA, one strand shown. An outline of the steps:
as §1

Assay [8] addresses T5, ELK3 (Homo sapiens, UniProt P41970 1-407).
T5 sequence: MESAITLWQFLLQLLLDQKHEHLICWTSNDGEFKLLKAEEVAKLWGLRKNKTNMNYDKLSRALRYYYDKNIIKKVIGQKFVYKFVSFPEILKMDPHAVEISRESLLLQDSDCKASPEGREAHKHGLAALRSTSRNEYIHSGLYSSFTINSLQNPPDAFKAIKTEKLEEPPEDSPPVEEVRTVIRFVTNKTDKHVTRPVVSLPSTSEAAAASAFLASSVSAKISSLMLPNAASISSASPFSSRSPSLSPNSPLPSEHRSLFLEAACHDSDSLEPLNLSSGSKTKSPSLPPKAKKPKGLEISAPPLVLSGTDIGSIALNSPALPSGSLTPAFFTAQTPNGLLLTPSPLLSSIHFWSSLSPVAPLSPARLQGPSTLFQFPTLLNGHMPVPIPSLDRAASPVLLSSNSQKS
To be noted: protein: recombinant; tags: N-terminal GST; dsDNA, one strand shown. The method, boiled down: as §1

In assay [9] the target is T6, FEV (Homo sapiens, UniProt Q99581 1-238).
T6 sequence: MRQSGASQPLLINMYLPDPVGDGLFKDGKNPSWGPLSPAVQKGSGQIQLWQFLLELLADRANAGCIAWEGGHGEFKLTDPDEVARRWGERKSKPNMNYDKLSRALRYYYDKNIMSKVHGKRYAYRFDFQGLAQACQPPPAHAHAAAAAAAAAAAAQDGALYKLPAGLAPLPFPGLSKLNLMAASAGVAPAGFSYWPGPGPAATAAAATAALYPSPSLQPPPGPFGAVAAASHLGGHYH
To be noted: protein: recombinant; tags: N-terminal GST; dsDNA, one strand shown. The method, boiled down:
as §1

Assay [10] has as its target ETV5 (Homo sapiens, UniProt P41161 1-510). As to conditions: protein: recombinant; tags: N-terminal GST; dsDNA, one strand shown. An outline of the steps:
as §1

The target in assay [11] is HSF1 (Homo sapiens, UniProt Q00613 1-529). As to conditions: protein: recombinant; tags: N-terminal GST; chain copies: 3; dsDNA, one strand shown. The method, boiled down:
as §1

Assay [12] addresses T7, SPIC (Homo sapiens, UniProt Q8N5J4 1-248).
T7 sequence: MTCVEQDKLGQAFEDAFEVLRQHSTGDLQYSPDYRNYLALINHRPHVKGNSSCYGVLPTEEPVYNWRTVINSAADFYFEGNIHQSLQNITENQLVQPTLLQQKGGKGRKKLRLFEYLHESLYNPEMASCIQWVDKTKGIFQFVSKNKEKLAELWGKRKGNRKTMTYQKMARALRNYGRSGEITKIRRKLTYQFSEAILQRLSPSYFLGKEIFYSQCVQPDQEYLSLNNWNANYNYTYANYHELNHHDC
As to conditions: protein: recombinant; tags: N-terminal GST; dsDNA, one strand shown. The method, boiled down:
as §1

Assay [13] concerns the target ELF4 (Homo sapiens, UniProt Q99607 1-663). As to conditions: protein: recombinant; tags: N-terminal GST; dsDNA, one strand shown. An outline of the steps:
as §1

The target of assay [14] is T8, ELK4 (Homo sapiens, UniProt P28324-2 1-405).
T8 sequence: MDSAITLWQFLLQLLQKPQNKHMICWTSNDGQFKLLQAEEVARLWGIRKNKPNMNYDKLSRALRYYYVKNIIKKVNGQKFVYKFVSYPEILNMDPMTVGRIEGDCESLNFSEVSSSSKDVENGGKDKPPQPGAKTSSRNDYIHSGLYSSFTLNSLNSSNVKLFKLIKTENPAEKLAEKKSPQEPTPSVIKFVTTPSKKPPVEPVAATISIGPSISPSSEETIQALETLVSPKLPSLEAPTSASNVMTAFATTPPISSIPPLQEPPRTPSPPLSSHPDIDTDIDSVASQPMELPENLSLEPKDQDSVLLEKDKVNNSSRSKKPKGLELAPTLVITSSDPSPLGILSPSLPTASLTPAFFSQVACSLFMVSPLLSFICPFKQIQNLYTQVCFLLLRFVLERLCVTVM
To be noted: protein: recombinant; tags: N-terminal GST; dsDNA, one strand shown. An outline of the steps:
as §1

In assay [15] the target is T9, ETV2 (Homo sapiens, UniProt O00321 1-342).
T9 sequence: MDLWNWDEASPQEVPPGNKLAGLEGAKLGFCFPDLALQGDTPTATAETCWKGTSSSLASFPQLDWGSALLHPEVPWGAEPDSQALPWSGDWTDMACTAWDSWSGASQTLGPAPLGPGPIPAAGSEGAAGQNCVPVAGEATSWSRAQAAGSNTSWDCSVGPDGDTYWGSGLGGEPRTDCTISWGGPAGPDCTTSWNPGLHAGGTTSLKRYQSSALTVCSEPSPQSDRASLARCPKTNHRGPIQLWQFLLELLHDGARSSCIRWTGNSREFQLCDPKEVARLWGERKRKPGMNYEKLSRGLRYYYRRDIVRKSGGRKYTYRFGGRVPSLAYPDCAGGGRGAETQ
As to conditions: protein: recombinant; tags: N-terminal GST; dsDNA, one strand shown. The method, boiled down: as §1

The target in assay [16] is T10, ELF3 (Homo sapiens, UniProt P78545 1-371).
T10 sequence: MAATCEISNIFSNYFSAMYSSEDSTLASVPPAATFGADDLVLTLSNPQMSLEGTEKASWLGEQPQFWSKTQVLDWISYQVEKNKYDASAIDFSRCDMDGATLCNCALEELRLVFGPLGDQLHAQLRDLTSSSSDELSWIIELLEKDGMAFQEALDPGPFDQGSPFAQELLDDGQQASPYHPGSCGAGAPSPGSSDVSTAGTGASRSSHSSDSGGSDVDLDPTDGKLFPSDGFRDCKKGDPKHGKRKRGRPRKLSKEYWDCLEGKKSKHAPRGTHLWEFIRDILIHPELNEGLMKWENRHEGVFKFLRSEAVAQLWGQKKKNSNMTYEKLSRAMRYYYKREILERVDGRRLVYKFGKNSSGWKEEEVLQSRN
As to conditions: protein: recombinant; tags: N-terminal GST; dsDNA, one strand shown. An outline of the steps:
as §1

The target in assay [17] is CRX (Homo sapiens, UniProt O43186 1-299). To be noted: protein: recombinant; tags: N-terminal GST; dsDNA, one strand shown. An outline of the steps: as §1
CRX, sequence (O43186 whole entry): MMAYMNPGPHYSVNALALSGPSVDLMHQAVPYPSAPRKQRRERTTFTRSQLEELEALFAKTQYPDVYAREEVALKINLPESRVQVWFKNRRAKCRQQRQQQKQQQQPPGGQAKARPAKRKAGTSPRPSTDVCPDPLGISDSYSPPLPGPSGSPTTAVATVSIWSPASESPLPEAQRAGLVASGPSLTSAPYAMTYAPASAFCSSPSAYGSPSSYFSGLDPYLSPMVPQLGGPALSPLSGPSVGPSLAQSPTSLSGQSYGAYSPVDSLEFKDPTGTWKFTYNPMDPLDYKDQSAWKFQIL
The target of assay [18] is ETV1 (Homo sapiens, UniProt P50549 1-477). As to conditions: protein: recombinant; tags: N-terminal GST; dsDNA, one strand shown. The method, boiled down: as §1
ETV1, sequence (P50549 whole entry): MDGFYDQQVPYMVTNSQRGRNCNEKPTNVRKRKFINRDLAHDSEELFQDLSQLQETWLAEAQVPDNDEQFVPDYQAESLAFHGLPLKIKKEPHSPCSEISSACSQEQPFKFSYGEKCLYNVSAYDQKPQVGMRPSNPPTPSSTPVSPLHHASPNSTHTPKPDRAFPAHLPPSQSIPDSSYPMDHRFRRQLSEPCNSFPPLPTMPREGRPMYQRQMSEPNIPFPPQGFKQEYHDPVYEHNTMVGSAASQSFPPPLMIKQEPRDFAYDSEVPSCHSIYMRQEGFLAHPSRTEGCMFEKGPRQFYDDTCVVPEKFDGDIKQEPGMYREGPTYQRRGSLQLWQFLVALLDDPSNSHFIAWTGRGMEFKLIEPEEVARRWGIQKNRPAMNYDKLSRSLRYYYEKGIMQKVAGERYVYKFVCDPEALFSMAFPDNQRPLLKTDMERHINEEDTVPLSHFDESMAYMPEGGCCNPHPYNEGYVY

ELF1, sequence (P32519 whole entry): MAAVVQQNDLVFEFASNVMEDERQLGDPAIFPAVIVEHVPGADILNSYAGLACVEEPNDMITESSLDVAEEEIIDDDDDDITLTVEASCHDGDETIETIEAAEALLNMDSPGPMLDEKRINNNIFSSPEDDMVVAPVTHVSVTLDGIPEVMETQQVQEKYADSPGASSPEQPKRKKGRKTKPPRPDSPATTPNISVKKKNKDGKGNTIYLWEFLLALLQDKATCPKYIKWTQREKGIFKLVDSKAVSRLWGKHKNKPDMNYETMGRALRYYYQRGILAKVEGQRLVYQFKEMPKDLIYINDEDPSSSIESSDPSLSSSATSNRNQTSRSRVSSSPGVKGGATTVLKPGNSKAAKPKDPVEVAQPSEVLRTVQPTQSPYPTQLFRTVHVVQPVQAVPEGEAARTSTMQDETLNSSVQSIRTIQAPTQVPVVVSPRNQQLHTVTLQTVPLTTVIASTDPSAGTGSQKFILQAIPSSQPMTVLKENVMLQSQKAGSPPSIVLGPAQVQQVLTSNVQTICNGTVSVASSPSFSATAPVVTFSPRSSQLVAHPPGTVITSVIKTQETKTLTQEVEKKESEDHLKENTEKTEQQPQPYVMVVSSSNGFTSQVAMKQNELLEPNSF
SPIB, sequence (Q01892 whole entry): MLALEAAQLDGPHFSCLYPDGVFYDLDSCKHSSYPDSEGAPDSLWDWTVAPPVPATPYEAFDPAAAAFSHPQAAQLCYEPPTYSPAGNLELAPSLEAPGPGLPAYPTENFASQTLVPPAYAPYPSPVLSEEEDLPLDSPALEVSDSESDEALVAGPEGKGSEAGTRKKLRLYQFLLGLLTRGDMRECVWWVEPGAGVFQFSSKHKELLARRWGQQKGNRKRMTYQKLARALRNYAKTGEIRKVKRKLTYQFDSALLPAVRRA
ELF4, sequence (Q99607 whole entry): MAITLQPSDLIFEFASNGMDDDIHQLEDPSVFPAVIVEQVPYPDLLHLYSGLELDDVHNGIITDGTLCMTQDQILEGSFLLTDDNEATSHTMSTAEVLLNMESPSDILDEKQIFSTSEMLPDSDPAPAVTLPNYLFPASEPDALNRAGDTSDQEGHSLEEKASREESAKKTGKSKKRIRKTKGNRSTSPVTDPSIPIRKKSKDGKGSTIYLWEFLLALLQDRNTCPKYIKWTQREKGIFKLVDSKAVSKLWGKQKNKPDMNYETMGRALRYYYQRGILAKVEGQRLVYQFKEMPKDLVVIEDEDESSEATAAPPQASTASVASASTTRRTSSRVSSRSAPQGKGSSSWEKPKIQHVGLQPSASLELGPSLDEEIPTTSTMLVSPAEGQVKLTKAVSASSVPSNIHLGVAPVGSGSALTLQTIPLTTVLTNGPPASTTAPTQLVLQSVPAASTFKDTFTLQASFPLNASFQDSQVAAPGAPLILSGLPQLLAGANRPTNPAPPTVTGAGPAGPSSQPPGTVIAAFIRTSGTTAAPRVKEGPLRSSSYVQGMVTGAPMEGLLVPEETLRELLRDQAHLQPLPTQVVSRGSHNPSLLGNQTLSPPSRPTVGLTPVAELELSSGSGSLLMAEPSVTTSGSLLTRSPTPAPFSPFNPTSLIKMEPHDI
ETV5, sequence (P41161 whole entry): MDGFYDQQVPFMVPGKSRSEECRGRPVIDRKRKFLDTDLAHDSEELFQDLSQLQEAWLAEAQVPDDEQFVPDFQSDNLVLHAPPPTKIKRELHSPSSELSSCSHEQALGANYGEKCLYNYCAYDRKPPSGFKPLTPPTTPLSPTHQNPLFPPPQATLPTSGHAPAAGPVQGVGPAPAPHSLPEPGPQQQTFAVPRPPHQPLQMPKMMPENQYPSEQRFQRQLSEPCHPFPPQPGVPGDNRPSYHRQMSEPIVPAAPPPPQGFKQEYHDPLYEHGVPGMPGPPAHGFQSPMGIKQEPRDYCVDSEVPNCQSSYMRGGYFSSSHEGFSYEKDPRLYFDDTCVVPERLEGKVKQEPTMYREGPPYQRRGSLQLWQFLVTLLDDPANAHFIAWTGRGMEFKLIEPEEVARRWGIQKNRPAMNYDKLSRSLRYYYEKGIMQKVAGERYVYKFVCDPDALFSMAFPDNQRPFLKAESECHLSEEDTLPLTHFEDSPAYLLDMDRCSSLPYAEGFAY
HSF1, sequence (Q00613 whole entry): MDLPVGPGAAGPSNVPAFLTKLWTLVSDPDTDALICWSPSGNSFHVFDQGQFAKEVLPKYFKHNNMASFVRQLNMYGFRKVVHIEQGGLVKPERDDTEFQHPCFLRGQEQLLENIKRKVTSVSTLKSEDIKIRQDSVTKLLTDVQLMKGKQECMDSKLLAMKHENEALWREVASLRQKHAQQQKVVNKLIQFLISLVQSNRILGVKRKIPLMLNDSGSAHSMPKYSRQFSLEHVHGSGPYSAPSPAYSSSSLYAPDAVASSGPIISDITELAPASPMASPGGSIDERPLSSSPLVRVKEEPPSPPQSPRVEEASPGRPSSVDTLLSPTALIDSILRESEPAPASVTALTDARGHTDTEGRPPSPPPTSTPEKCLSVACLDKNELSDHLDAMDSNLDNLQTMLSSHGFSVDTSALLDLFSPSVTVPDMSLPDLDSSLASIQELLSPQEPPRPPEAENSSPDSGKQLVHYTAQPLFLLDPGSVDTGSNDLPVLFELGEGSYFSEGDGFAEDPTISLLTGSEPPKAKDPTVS

In the case of GGGTTT, the binding signal in assay [1] was 1.17 fold enrichment (6-mer frequency, TF over GST control); in assay [2], 1.1 fold enrichment (6-mer frequency, TF over GST control); in assay [3] it was 1.1 fold enrichment (6-mer frequency, TF over GST control); in [4], 1.1 fold enrichment (6-mer frequency, TF over GST control); in assay [5], 1.11 fold enrichment (6-mer frequency, TF over GST control); in [6] it was 1.05 fold enrichment (6-mer frequency, TF over GST control). Further, the binding signal is 1.05 fold enrichment (6-mer frequency, TF over GST control) in assay [7]; 1.03 fold enrichment (6-mer frequency, TF over GST control) in assay [8]; 1.06 fold enrichment (6-mer frequency, TF over GST control) in assay [9]; 1.08 fold enrichment (6-mer frequency, TF over GST control) in assay [10]; 1.12 fold enrichment (6-mer frequency, TF over GST control) in assay [11]; 1.16 fold enrichment (6-mer frequency, TF over GST control) in assay [12]. The binding signal in [13] is 1.2 fold enrichment (6-mer frequency, TF over GST control); in assay [14], 1.12 fold enrichment (6-mer frequency, TF over GST control); in assay [15] it was 1.33 fold enrichment (6-mer frequency, TF over GST control); in assay [16], 1.05 fold enrichment (6-mer frequency, TF over GST control); in assay [17] it was 1.25 fold enrichment (6-mer frequency, TF over GST control); in assay [18], 1.1 fold enrichment (6-mer frequency, TF over GST control).
